# Several values for one entry are separate records, joined by “and”; a condition that tells them apart may be missing. Equal entries are not always repeated. Results filed as inconclusive are left out. Where a call stands in place of a potency, no number is given. The source holds several records for some structures; these can differ, active in one and inactive in another. Activity calls are given as the source filed them. Unless noted, calls come from the whole dose curve; as a rule, active = well fitted curve in the direction sought with a large enough effect in the repeat runs; inconclusive = weak or mixed curves; inactive = no such curve, though single readings can be large; an effect the other way counts as inactive or inconclusive.
# Experiments:
# [1] = qHTS assay for small molecules that induce genotoxicity in human embryonic kidney cells expressing luciferase-tagged ATAD5 (AID 651632); note: nearly all actives have a fitted effect of over 15% in size; note: potency is the fitted concentration of half-maximal effect
# Outline: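 HEK293T cells carrying a luciferase reporter tagged to ATAD5 were exposed to compound or DMSO vehicle for 16 hr at 37C, 5% CO2. Amplite was added, and after 30 min at room temperature luciferase activity was read as a marker of ATAD5 induction.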
# [2] = qHTS assay for small molecules that induce genotoxicity in human embryonic kidney cells expressing luciferase-tagged ATAD5 - cell viability (AID 651634; calls by dose curve; note: nearly all actives have a fitted effect of over 25% in size; note: potency is the fitted concentration of half-maximal effect)
# Outline: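 HEK293T cells expressing luciferase-tagged ATAD5 were exposed to compound or DMSO for 15.5 hr at 37C, 5% CO2. Viability was then read as live-cell protease activity by CellTiter-Fluor fluorescence after 30 min at 37C.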
# [3] = qHTS assay for small molecule disruptors of the mitochondrial membrane potential - cell viability (AID 720634; calls by dose curve; note: nearly all actives have a fitted effect of over 20% in size; note: potency is the fitted concentration of half-maximal effect)
# Outline: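 HepG2 cells seeded overnight at 37 C, then exposed to compound or DMSO for 1 hr at 37 C, 5% CO2. m-MPI dye added, then CellTiter-Glo for 30 min at room temperature; viability read as ATP luminescence.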
# [4] = qHTS assay for small molecule disruptors of the mitochondrial membrane potential (AID 720635); note: potency is the fitted concentration of half-maximal effect
# Outline: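 HepG2 cells exposed to compound 1 hr at 37C, then Mito-MPS dye 30 min. Ratio read of aggregate (540/590 nm) versus monomer (490/535 nm) fluorescence.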
# [5] = qHTS assay to test for compound auto fluorescence at 590 nm (red) in HepG2 cells (AID 720674)
# Outline: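 HepG2 cells, 2,000 per well in MEM with 10% FBS, attached overnight at 37 C, then got 23 nL compound or DMSO. After 1 hr at 37 C, 5% CO2, red fluorescence was read at 540/590 nm against Rose Bengal sodium as reference.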
# [6] = qHTS assay to test for compound auto fluorescence at 535 nm (green) in HepG2 cells (AID 720675)
# [7] = qHTS assay to test for compound auto fluorescence at 460 nm (blue) in HEK293 cells (AID 720678)
# Outline: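 After cell attachment (4-5 hr, 37C), compounds were pinned onto HEK293 monolayers in 10% dialyzed FBS medium. The blue channel (405/460 nm) was read following overnight culture. Equivalency was calculated against triamterene.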
# [8] = qHTS assay to test for compound auto fluorescence at 590 nm (red) in HEK293 cells (AID 720679)
# Outline: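 Plates of HEK293 cells (10% dialyzed FBS) are treated with 23 nL compound or DMSO vehicle after a 4-5 hr attachment period, incubated overnight at 37C, and read for red fluorescence at 540/590nm.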
# [9] = qHTS assay to test for compound auto fluorescence at 535 nm (green) in HEK293 cells (AID 720680)
# [10] = qHTS assay to test for compound auto fluorescence at 460 nm (blue) in HEK293 cell free culture (AID 720681)
# Outline: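 Compounds were added to cell-free DMEM with 10% FBS and fluorescence read directly. The blue channel used 405 nm excitation and 460 nm emission, with triamterene as the reference fluorophore.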
# [11] = qHTS assay to test for compound auto fluorescence at 535 nm (green) in HEK293 cell free culture (AID 720682)
# Outline: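 Cell-free medium (DMEM, 10% FBS) receives compound or DMSO by pintool. Plate read directly at Ex 485/Em 535 nm. Signal converted to fluorescein equivalency.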
# [12] = qHTS assay to test for compound auto fluorescence at 590 nm (red) in HEK293 cell free culture (AID 720683)
# Outline: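 Cell-free wells of DMEM with 10% FBS received compound, and intrinsic fluorescence was read at excitation/emission 540/590 nm. Values expressed as equivalence to Rose Bengal sodium.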
# [13] = qHTS assay to test for compound auto fluorescence at 590 nm (red) in HepG2 cell free culture (AID 720684)
# Outline: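 Compound was pinned into wells holding MEM with 10% FBS and no cells, and red fluorescence was read at Ex/Em 540/590 nm. Signal is expressed as auto fluorescence equivalency relative to Rose Bengal sodium.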
# [14] = qHTS assay to test for compound auto fluorescence at 460 nm (blue) in HepG2 cell free culture (AID 720685)
# Outline: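 Compound (23 nL) or DMSO pinned into cell-free MEM with 10% FBS; blue fluorescence read at 405/460 nm excitation/emission, expressed as auto-fluorescence equivalency to triamterene.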
# [15] = qHTS assay to test for compound auto fluorescence at 460 nm (blue) in HepG2 cells (AID 720687)
# Outline: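 HepG2 cells in MEM with 10% FBS, attached overnight at 37 C, were exposed to compound or DMSO for 1 hr at 37 C, 5% CO2. Blue fluorescence was read at 405/460 nm, with triamterene as reference fluorophore.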
# [16] = qHTS assay for small molecule agonists of the p53 signaling pathway - cell viability (AID 651633; calls by dose curve; note: nearly all actives have a fitted effect of over 30% in size; note: potency is the fitted concentration of half-maximal effect)
# Outline: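 p53RE-bla cells were treated with compound for 16 hours at 37 C. Cytotoxicity was then measured as CellTiter-Glo luminescence after 30 min at room temperature.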
# [17] = qHTS assay to test for compound auto fluorescence at 535 nm (green) in HepG2 cell free culture (AID 720686)
# [18] = molecular target: Glucocorticoid receptor (Homo sapiens) (UniProt P04150); assay: qHTS assay to identify small molecule agonists of the glucocorticoid receptor (GR) signaling pathway (AID 720691; active = well fitted activation curve with a large enough effect in the signal ratio in the repeat runs, not every such curve was filed as active; the % refers to the signal ratio)
# Chain of Glucocorticoid receptor (Homo sapiens) (P04150 whole entry, looked up): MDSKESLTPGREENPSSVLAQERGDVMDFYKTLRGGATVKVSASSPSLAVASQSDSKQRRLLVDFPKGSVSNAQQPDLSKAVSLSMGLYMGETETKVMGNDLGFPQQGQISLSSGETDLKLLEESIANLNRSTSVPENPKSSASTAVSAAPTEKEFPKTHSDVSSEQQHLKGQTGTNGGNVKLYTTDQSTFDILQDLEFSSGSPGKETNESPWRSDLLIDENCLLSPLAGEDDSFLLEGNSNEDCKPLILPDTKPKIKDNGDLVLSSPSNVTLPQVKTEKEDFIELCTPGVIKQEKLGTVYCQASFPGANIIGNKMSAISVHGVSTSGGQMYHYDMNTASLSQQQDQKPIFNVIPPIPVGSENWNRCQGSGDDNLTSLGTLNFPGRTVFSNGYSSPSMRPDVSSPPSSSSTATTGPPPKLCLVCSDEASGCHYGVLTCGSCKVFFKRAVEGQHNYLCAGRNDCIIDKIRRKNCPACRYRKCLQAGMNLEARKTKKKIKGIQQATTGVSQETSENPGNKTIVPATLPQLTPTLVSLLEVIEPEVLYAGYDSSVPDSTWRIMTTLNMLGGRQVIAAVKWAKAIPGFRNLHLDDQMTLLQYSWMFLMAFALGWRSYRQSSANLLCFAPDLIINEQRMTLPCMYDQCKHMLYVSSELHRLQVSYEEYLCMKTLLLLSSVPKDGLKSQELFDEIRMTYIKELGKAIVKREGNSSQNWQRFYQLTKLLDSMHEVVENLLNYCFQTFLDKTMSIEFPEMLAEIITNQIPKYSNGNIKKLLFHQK
# Outline: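 GR-bla HeLa cells (beta-lactamase reporter under glucocorticoid response element) were plated 4 h at 37 C/5% CO2, given compounds in DMSO, and incubated 18 h at 37 C. LiveBLAzer B/G FRET substrate was added for 2 h at room temperature, then fluorescence intensity read.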
# [19] = molecular target: Glucocorticoid receptor (Homo sapiens) (UniProt P04150); assay: qHTS assay to identify small molecule antagonists of the glucocorticoid receptor (GR) signaling pathway (AID 720692; active = well fitted inhibition curve with a large enough effect in the signal ratio in the repeat runs, not every such curve was filed as active; the % refers to the signal ratio; note: potency is the fitted concentration of half-maximal effect)
# Outline: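 GR-bla HeLa cells (beta-lactamase reporter under glucocorticoid response element) were pre-plated 4 h at 37 C, treated with compounds plus 5 nM dexamethasone (final) for 18 h, then read by LiveBLAzer B/G FRET fluorescence after 2 h.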
Structure (SMILES),Potency [1],Potency [2],Potency [3],Potency [4],outcome [5],outcome [6],outcome [7],outcome [8],outcome [9],outcome [10],outcome [11],outcome [12],outcome [13],outcome [14],outcome [15],Potency [16],outcome [17],outcome [18],Potency [19]
O=S(=O)(Cl)c1ccccc1,inactive,inactive,inactive,inactive,inactive,inactive,inactive,inactive,inactive,inactive,inactive,inactive,inactive,inactive,inactive,,,,
COc1nn(CSP(=S)(OC)OC)c(=O)s1,inactive,,inactive,,inactive,inactive,inactive,,inactive,inactive,inactive,inactive,inactive,inactive,inactive,inactive,inactive,inactive,
CCc1ccc(C(=O)NN(C(=O)c2cc(C)cc(C)c2)C(C)(C)C)cc1,inactive,,,,inactive,inactive,inactive,inactive,inactive,,inactive,inactive,inactive,inactive,inactive,inactive,,inactive,
O=[N+]([O-])c1cc(C(F)(F)F)cc([N+](=O)[O-])c1Cl,inactive,,,,inactive,inactive,inactive,inactive,inactive,inactive,inactive,inactive,inactive,inactive,inactive,inactive,,inactive,inactive
COP(=O)(OC)O/C(=C/Cl)c1cc(Cl)c(Cl)cc1Cl,inactive,,inactive,,inactive,inactive,inactive,,inactive,inactive,inactive,inactive,inactive,inactive,inactive,inactive,inactive,,
O=[N+]([O-])c1ccc(F)c([N+](=O)[O-])c1,inactive,10.6 µM (active) and 27.6 µM (active),,,inactive,inactive,,inactive,inactive,inactive,inactive,,inactive,inactive,inactive,inactive,,,
O=C1CN=C(c2ccccc2)c2cc(Cl)ccc2N1CC1CC1,inactive,inactive,inactive,51 µM (active),inactive,inactive,inactive,inactive,inactive,inactive,inactive,inactive,inactive,inactive,inactive,,inactive,inactive,45.8 µM (active)
Clc1cc(Cl)c(Cl)c(Cl)c1,inactive,inactive,inactive,inactive,inactive,inactive,,,inactive,inactive,inactive,inactive,inactive,inactive,inactive,,inactive,inactive,
O=Cc1ccc2c(c1)OCO2,inactive,,inactive,inactive,inactive,inactive,inactive,inactive,inactive,inactive,inactive,inactive,inactive,inactive,inactive,inactive,inactive,inactive,
O=S(=O)(O)C(F)(F)C(F)(F)C(F)(F)C(F)(F)F,inactive,,inactive,,inactive,inactive,inactive,inactive,inactive,inactive,inactive,,inactive,inactive,inactive,inactive,inactive,inactive,inactive
COP(=S)(Oc1cc(Cl)c(Br)cc1Cl)c1ccccc1 (stereo not drawn),inactive,inactive,48.6 µM (active),48.6 µM (active),inactive,inactive,inactive,inactive,inactive,,inactive,inactive,inactive,inactive,inactive,,inactive,inactive,
O=C(CCl)c1ccc(Cl)cc1Cl,18.8 µM (active) and 43.3 µM (active),,inactive,inactive and 17.1 µM (active),inactive,inactive,,inactive,inactive,inactive,inactive,inactive,inactive,inactive,inactive,5.96 µM (active) and 9.69 µM (active) and inactive,inactive,inactive,
O=[N+]([O-])C(Br)(CO)CO,inactive,inactive,inactive,,inactive,inactive,inactive,inactive,inactive,inactive,inactive,inactive,inactive,inactive,inactive,,inactive,,
CCCC(Cn1cncn1)c1ccc(Cl)cc1Cl (stereo not drawn),inactive,inactive,,,inactive,inactive,,inactive,inactive,inactive,inactive,inactive,inactive,inactive,inactive,inactive,inactive,,49 µM (active)
C=CC(=O)OCCCCO,inactive,inactive,inactive,inactive,inactive,inactive,inactive,inactive,inactive,inactive,inactive,inactive,inactive,inactive,inactive,,inactive,inactive,
Clc1cccc2ccccc12,inactive,inactive,inactive,inactive,inactive,inactive,inactive,,inactive,inactive,inactive,inactive,inactive,inactive,inactive,,,,
CCOP(=S)(OCC)SCn1nnc2ccccc2c1=O,inactive,,27.3 µM (active),,inactive,inactive,inactive,inactive,inactive,inactive,inactive,,inactive,inactive,inactive,27.3 µM (active),inactive,inactive,

# Source: PubChem BioAssay (Tox21)
